Compound activity (PubChem)
The list is not random: actives were taken first. Their share in the collection is about 0.9%.
RXFP1 ag: activates the human relaxin receptor RXFP1; 370,000 compounds, 0.3% hits; HEK293T-RXFP1 cAMP TR-FRET, 30 min; response scale: percent of porcine relaxin response, buffer zero; Potency, µM (doses to about 57.5 µM), without a hit: at the top dose activation, hits mostly activators; AID 2676; active = well fitted activation curve with a large enough effect; inconclusive = small, poorly fitted or top-dose-only effect; also: potency is read from the fitted curve at half-maximal effect; % is scaled to controls: 0 for no effect and ±100 for the full control effect; nearly all actives have a fitted effect of over 60% in size
Target sequence (Q9HBX9 whole entry, looked up): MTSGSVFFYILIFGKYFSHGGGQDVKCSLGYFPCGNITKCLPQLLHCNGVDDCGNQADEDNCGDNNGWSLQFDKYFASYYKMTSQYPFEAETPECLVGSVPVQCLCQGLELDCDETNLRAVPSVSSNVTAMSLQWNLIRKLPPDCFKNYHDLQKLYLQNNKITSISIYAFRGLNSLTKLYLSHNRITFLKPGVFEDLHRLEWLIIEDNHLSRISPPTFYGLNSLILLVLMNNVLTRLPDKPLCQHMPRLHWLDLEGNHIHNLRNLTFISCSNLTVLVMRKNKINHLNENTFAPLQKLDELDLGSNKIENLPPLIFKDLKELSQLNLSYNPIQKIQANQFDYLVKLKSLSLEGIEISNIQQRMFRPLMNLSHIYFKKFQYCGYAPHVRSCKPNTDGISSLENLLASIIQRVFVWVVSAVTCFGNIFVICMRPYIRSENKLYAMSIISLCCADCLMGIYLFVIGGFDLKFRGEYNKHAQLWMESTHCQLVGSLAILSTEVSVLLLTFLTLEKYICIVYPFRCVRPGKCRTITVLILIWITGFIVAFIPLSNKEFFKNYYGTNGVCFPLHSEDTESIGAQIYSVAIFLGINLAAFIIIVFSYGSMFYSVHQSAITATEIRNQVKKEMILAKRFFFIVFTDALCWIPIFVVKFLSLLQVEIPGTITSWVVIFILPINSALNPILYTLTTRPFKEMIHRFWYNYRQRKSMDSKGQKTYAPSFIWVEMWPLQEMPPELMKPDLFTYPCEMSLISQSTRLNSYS
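HEK293 cells stably expressing RXFP1, treated 30 min at 37C with compounds plus PDE4 inhibitor Ro 20174; cAMP measured by HTRF TR-FRET. Normalized to buffer and 29 nM porcine relaxin; EC50 by Hill fit.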
RXFP1 antagonist: blocks the human relaxin receptor RXFP1; HEK293-RXFP1, relaxin-stimulated cAMP HTRF, 30 min; stronger effect = lower value; Q9HBX9; activity change, negative = inhibition, % at 57.5 µM; 350,000 compounds, 0.59% hits;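 active = activity change of -60% or lower, but not beyond a set lower limit; inconclusive = change between -60% and -40%, or beyond the set limit; inactive = change above -40%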; also: % is scaled to controls: 0 for no effect and ±100 for the full control effect
gsp ag: gsp mutant agonism; gsp mutant cells, cAMP HTRF, 30 min; 340,000 compounds, 0.13% hits; Potency, µM (series often up to 76.9 µM), for inactives: top-dose activation (cAMP increase), hits mostly activators; AID 624287; active = well fitted activation curve with a large enough effect; inconclusive = small, poorly fitted or top-dose-only effect, or another doubt; inactive = no such curve, though single readings can be large or run the other way; cell line not stated here;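 also: phosphodiesterase inhibitor Ro 20-1724 added with compounds to block cAMP breakdown; potency is read from the fitted curve at half-maximal effect; nearly all actives have a fitted effect of over 60% in size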
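Cells in DMEM/10% FBS with G418 were pretreated with compounds in DMSO plus […] (300 uM stock) for 30 min at 37C. cAMP was measured by HTRF (cAMP-d2 plus anti-cAMP antibody-K) after 30 min at room temperature.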
gsp antagonist: antagonists of gsp mutant (McCune-Albright syndrome). 340,000 compounds, 0.4% hits. Potency, µM (top dose mostly 76.9 µM), inactives show top-dose activity change, negative = inhibition, most hits filed as inhibitors. gsp-mutant cells, cAMP HTRF, 30 min. AID 624288; calls by dose curve; cell line not stated here;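 also: intracellular cAMP measured with PDE inhibitor Ro 20-1724 present during compound exposure; potency is read from the fitted curve at half-maximal effect; % is scaled to controls: 0 for no effect and ±100 for the full control effect; nearly all actives have a fitted effect of over 65% in size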
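Measurement of cellular cAMP by homogeneous time-resolved fluorescence following a 30 min compound exposure at 37C. The PDE inhibitor […] was present throughout; the assay buffer was DPBS with 0.05% BSA and 0.005% Tween 20.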
* marks the source's active call; other numbers are inactive results; [ ] = another dose, or the depositor's remark.

CC1=C(C(=O)Nc2ccc(C(=O)N3CCN(c4cccc(Cl)c4)CC3)cc2)SCCO1 was read as RXFP1 ag 1%, RXFP1 antagonist 4, gsp ag 30% and gsp antagonist inconclusive.
`CCCCOc1ccccc1Cn1c(=O)sc2ccccc21` gave RXFP1 ag 0% and RXFP1 antagonist -68*.
O/N=C/c1cn(-c2ccccc2)nc1-c1cccnc1 was read as RXFP1 ag 1%, RXFP1 antagonist -19, gsp ag 5%[15.4 µM] and gsp antagonist -13%.
Screening O=C(C1CCCCC1)N(Cc1cccnc1)c1nc2c(F)cc(F)cc2s1 returned RXFP1 ag 2% and RXFP1 antagonist -102*.
For Cc1ccc(-c2nn(-c3ccccc3)cc2CO)cc1 the results were RXFP1 ag 4%, RXFP1 antagonist -1, gsp ag -3%[15.4 µM] and gsp antagonist 11%.
Cn1cc(S(=O)(=O)N2CCCC2)cc1C(=O)Nc1ccc(C(F)(F)F)cc1 was read as RXFP1 ag -2% and RXFP1 antagonist 9.
For O=C(CCCCCn1c(=O)c2sccc2n(Cc2ccccc2Cl)c1=O)NCc1ccc2c(c1)OCO2 the results were RXFP1 ag 32µM* and RXFP1 antagonist -6.
`O=C(NCC(c1ccco1)S(=O)(=O)c1cccs1)c1c(F)cccc1F` (configuration not stated) gave RXFP1 ag 1% and RXFP1 antagonist 6.
O=C(NCc1cccc(Cl)c1)c1cc(COc2ccc3ncccc3c2)on1 was read as RXFP1 ag -2%, RXFP1 antagonist -7, gsp ag -3%[15.4 µM] and gsp antagonist 35µM*.
For CC12CCC(C(=O)N(CSC(=S)N/N=C\c3ccccc3Cl)C1=O)C2(C)C (configuration not stated) the results were RXFP1 ag 0%, RXFP1 antagonist -65*, gsp ag 0%[15.4 µM] and gsp antagonist -13%.
For O=C(Nc1ccc(Cl)c(Cl)c1)c1ccccc1 the results were RXFP1 ag 0% and gsp antagonist 11µM*.
Screening CC(C(=O)Nc1nc(-c2ccc(F)c(F)c2)cs1)N1C(=O)C2CC=CCC2C1=O (configuration not stated) returned RXFP1 ag 1%, RXFP1 antagonist inconclusive, gsp ag -3% and gsp antagonist 35µM*.
Cc1ccc(C)c(N2CCN(C(=O)c3cc4c(C)nc5ccccc5c4o3)CC2)c1 was read as RXFP1 ag 0%, RXFP1 antagonist -5, gsp ag 23% and gsp antagonist inconclusive.
CCN(C(=O)c1nn(-c2ccc(C)cc2)c(=O)c2c1c1ccccc1n2C)c1ccc(F)cc1 was read as RXFP1 ag 0% and RXFP1 antagonist 1.
Screening Cc1ccc(-n2c(Cl)c(Cl)nc(Cl)c2=O)cc1 returned RXFP1 ag -3%, RXFP1 antagonist -103*, gsp ag -15%[15.4 µM] and gsp antagonist 5%.
For CC(C)(C)c1nc(SCC(=O)c2ccccc2)c2ccccc2n1 the results were RXFP1 ag -1%, RXFP1 antagonist -67*, gsp ag 4%[15.4 µM] and gsp antagonist -17%.
`CC(C)c1ccc(C(=O)Nc2cc(-c3ccccc3F)nn2-c2ccccc2)cc1` gave RXFP1 ag -3%.
c1ccc(CCNc2nc(-c3ccccc3)cs2)cc1 was read as RXFP1 antagonist -36.
For C[C@@]12C(=O)N(c3ccc(C(F)(F)F)cc3)C(=O)N1[C@@H]1c3ccccc3OC[C@@H]1[C@H]2c1ccccc1 the results were RXFP1 ag 0% and gsp antagonist 32µM*.
For O=C(Nc1ccc(N2CCCCC2)cc1)c1ccccn1 the results were RXFP1 ag 1%, RXFP1 antagonist -72*, gsp ag inconclusive and gsp antagonist -9%.
Screening Cc1c2cnn(CC(=O)Nc3cccc(C(F)(F)F)c3)c(=O)c2c(C)n1Cc1ccccc1Cl returned RXFP1 ag 5% and RXFP1 antagonist -8.
`O=C(C1=C(O)C(=O)N(CCCN2CCOCC2)C1c1ccc(Cl)cc1)c1cc2ccccc2o1` (configuration not stated) gave RXFP1 ag 0%, RXFP1 antagonist 11, gsp ag 11µM* and gsp antagonist 20%.
COc1ccccc1CNC(=O)c1ccc2c(=O)n(CCCN3CCCC3=O)c(=S)[nH]c2c1 was read as RXFP1 ag 10%, RXFP1 antagonist -65*, gsp ag 2%[15.4 µM] and gsp antagonist -6%.
For CCOc1ccc(CCNCc2c(C(=O)O)n(Cc3ccc(C)cc3)c3cc(OC)ccc23)cc1 the results were RXFP1 ag 0% and RXFP1 antagonist -29.
Screening C/C(=N\NC(=O)c1ccccc1[N+](=O)[O-])c1ccc(Br)s1 returned RXFP1 ag 1%, RXFP1 antagonist -66*, gsp ag -6%[15.4 µM] and gsp antagonist 2%.
COc1ccc(OC)c(NC(=O)Cn2c(=O)n(-c3cccc(C)c3)c(=O)c3c2c2cc(C)ccc2n3C)c1 was read as RXFP1 ag -2%.
`COc1ccc(-c2csc(NC(=O)[C@H](C)N3C(=O)C4CC=CCC4C3=O)n2)cc1OC` (some centres not stated) gave RXFP1 antagonist -11, gsp ag 2% and gsp antagonist 0%.
For CCN(CC)S(=O)(=O)c1ccc2c(c1)nc(CN(C)C(=O)Nc1ccc(C)c(Cl)c1)n2C the results were RXFP1 ag 1% and RXFP1 antagonist 7.
Screening Cc1ccc(N=Cc2cc(Cc3ccccc3Cl)cc([N+](=O)[O-])c2O)c(O)c1 returned RXFP1 ag -5%, RXFP1 antagonist -96*, gsp ag -102% and gsp antagonist -29%.
O=C1/C(=C2\C(=O)N(Cc3ccc(F)cc3)c3ccccc32)SC(=S)N1CCS(=O)(=O)O was read as RXFP1 ag 0%, RXFP1 antagonist -72*, gsp ag -51% and gsp antagonist -1%.
Screening Cc1ccc(S(=O)(=O)N2CCN(C(=O)CN3C(=O)NC4(CCCCC4)C3=O)CC2)c(C)c1 returned RXFP1 ag 1%, RXFP1 antagonist -61*, gsp ag 8%[15.4 µM] and gsp antagonist 9%.
COc1ccc(NC(=O)CCn2c(=S)[nH]c3ccccc3c2=O)cc1OC was read as RXFP1 ag 16%, RXFP1 antagonist -74*, gsp ag inconclusive and gsp antagonist 21%.
Screening Cc1ccc(-c2c(C)sc(NC(=O)C3C4CCC(O4)C3C(=O)O)c2C(=O)OC(C)C)cc1 (configuration not stated) returned RXFP1 ag 6%, RXFP1 antagonist -12, gsp ag 26% and gsp antagonist -11%.
For COC(=O)c1nnn(CC(=O)Nc2cc(F)ccc2F)c1C(=O)OC the results were RXFP1 ag 5% and RXFP1 antagonist -13.
